# Test results reported in PubChem BioAssay.
# Active and inactive are the calls of the source. Unless noted, no rule for the calls is given here.
# Key:
# [1] = tested on: XIP peptide (Xip251-270) binding; test: small-molecule binders of XIP peptide, primary screen, biochemical, small-molecule microarray, fluorescence 635/667 nm, 0.1 µg/mL protein (AID 1182); settings: fluorescent protein binding, 635 nm, higher = more signal, called active from +8 up or from −8 down
# XIP peptide (Xip251-270) = test: small-molecule binders of XIP peptide, primary screen, biochemical, small-molecule microarray, fluorescence 635/667 nm, 0.5 µg/mL protein (AID 1183); settings: small-molecule microarray binding, fluorescence 635 nm; higher = more signal
# [2] = Plasmodium falciparum growth inhibition, primary screen, strain 3D7, DAPI fluorescence, 100 nL (AID 1184);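 also: parasites grown inside human red blood cells in medium with human serum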; settings: P. falciparum 3D7 growth, 3 d, higher = more signal
# [3] = molecular target: Homeobox protein Hox-A13 (Mus musculus) (UniProt Q62424); test: inhibitors of HoxA13-DNA binding, primary screen, biochemical, fluorescence polarization, labeled oligonucleotide (AID 1185); settings: 15 min, higher = more signal, called active from +8 up or from −8 down
# [4] = inhibitors of hydroxyurea-induced Chk1 phosphorylation, primary screen, imaging, HeLa, phospho-Chk1 antibody, percent positive cells (AID 1186); settings: hydroxyurea-induced phospho-Chk1 immunofluorescence imaging, higher = more signal
# [5] = inhibitors of hydroxyurea-induced Chk1 phosphorylation, primary screen, imaging, HeLa, phospho-Chk1 nuclear intensity (AID 1187); settings: hydroxyurea-induced phospho-Chk1 immunofluorescence imaging, higher = more signal
# Homeobox protein Hox-A13 (Mus musculus), sequence (Q62424 whole entry, looked up): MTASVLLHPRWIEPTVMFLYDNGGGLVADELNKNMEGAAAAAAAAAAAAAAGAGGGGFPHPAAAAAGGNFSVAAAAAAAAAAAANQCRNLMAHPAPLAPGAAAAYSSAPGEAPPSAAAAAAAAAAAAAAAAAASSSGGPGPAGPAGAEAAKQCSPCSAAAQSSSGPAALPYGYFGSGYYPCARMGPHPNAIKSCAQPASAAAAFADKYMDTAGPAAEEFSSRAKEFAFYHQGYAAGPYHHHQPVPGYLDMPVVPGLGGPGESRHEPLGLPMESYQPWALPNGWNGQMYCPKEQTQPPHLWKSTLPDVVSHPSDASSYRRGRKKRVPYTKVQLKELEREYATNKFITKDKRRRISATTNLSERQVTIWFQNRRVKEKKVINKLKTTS
Structure (SMILES),composite z-score [1],composite z-score (XIP peptide (Xip251-270)),z-score [2],z-score [3],z-score [4],z-score [5]
CC(C)CNC(=O)[C@@H]1c2ccccc2C(=O)N(CC23CC4CC(CC(C4)C2)C3)[C@H]1c1ccc(CO)cc1,0.41 (inactive),0.613,-2.11,-3.84 (inactive),-0.282 (inactive),-0.0264 (inactive)
CN1C(=O)C2C=CC(C(O)c3ccc(-c4ccccc4)s3)N(Nc3ccccc3)C2C1=O (stereo unspecified),0.844 (inactive),0.753,1.23,-4.68 (inactive),-0.11 (inactive),-0.316 (inactive)
COc1ccc(CCNC(=O)[C@@]2(Sc3ccc(C)cc3)CC(=O)N(C(C)C)[C@@H]2c2ccc(CO)cc2)cc1,0.117 (inactive),0.66,-0.302,-3.28 (inactive),0.0372 (inactive),-0.0512 (inactive)
O=C1O[C@@H](c2ccccc2)[C@@H](c2ccccc2)N2[C@@H](c3ccc(O)cc3)[C@]3(C(=O)Nc4ccc(C#CC5=CCCCC5)cc43)[C@@H](C(=O)N3CCCCCCC3)[C@H]12,1.52 (inactive),0.816,-1.99,4.91 (inactive),-0.434 (inactive),-0.686 (inactive)
C=CCOC(=O)[C@H]1[C@@H]2C(=O)O[C@@H](c3ccccc3)[C@@H](c3ccccc3)N2[C@@H](c2ccc(OCCOC(=O)[C@@H]3C[C@@H]4C(=O)N[C@@H](Cc5ccccc5)C(=O)N4[C@@H]3c3ccc(O)cc3)cc2)[C@]12C(=O)Nc1ccccc12,0.819 (inactive),0.743,-1.83,1.86 (inactive),-0.287 (inactive),-0.584 (inactive)
O=C(NCC(F)(F)F)[C@@H]1c2ccccc2C(=O)N(CC23CC4CC(CC(C4)C2)C3)[C@H]1c1ccc(CO)cc1,0.35 (inactive),0.586,-2.24,-4.02 (inactive),-0.254 (inactive),-0.371 (inactive)
CC(C)C[C@@H]1NC(=O)C([C@@H](C)OCc2ccccc2)NC(=O)[C@@]23C(=O)N[C@@H](Cc4ccccc4)C2[C@H](C)[C@@]2(C)O[C@H]2C3/C=C/CC/C=C/CNC1=O (stereo partly specified),-0.0755 (inactive),0.677,-3.08,-6.51 (inactive),-0.799 (inactive),-0.574 (inactive)
O=C1C2C=CC(C(O)c3cccs3)N(Nc3ccccc3)C2C(=O)N1c1ccccc1 (stereo unspecified),0.308 (inactive),0.171,-0.459,-2.56 (inactive),-0.719 (inactive),-0.649 (inactive)
CCCCCCCCCCC(O)C1C=CC2C(=O)N(C)C(=O)C2N1N1CCCCC1 (stereo unspecified),0.0477 (inactive),0.0634,-0.152,-4.08 (inactive),0.552 (inactive),0.303 (inactive)
C/C=C/CN(C(=O)C#Cc1ccccc1)[C@H](CO[Si](C)(C)C(C)(C)C)c1ccccc1,-0.617 (inactive),-0.109,-2.04,1.99 (inactive),-0.288 (inactive),-0.0994 (inactive)
CCOC(=O)C[C@H]1[C@H](OC(=O)c2cc3ccccc3oc2=O)[C@@H](NC(=O)C2CCCCC2)c2cc(OCCCO)ccc2N1C(=O)Cc1ccc(OC)cc1,0.0512 (inactive),0.0439,-0.565,-4.22 (inactive),0.521 (inactive),-0.306 (inactive)
C=C(C(=O)CC[C@@H](OC(C)=O)c1cccc(OCCO)c1)C(C)C,0.723 (inactive),0.436,-1.01,-4.41 (inactive),-0.0088 (inactive),0.158 (inactive)
COC(=O)[C@@]1(Cc2ccc(F)cc2)[C@H]2c3cc(C(=O)N(C)C)n(CCn4cc([N+](=O)[O-])nc4C)c3C[C@H]2CN1C(=O)c1ccccc1,0.128 (inactive),0.5,0.653,-2.06 (inactive),0.581 (inactive),0.197 (inactive)
NC(=O)[C@@]1(CCS(=O)(=O)c2ccccc2)COC(c2ccc(OCCCO)cc2)=N1,-0.377 (inactive),-0.395,0.605,-4.75 (inactive),-0.511 (inactive),-1.12 (inactive)
CCCC[C@H]1OB(O)C[C@H]2C1=C(C)C[C@H]1C(=O)C=CC(=O)[C@H]12,0.656 (inactive),0.229,-0.0202,-6.4 (inactive),0.217 (inactive),-0.0819 (inactive)
CCCC=C(CCC)[C@@H](NC(=O)c1ccco1)c1ccc(C(=O)OC)cc1,0.192 (inactive),0.585,-0.465,-1.4 (inactive),-0.125 (inactive),-0.17 (inactive)
COCCOC(=O)N1C(=O)[C@@]2(c3cc(C#CCC(C(=O)OC)C(=O)OC)ccc31)[C@H](C(=O)N1CCc3cc(OC)c(OC)cc3C1)[C@H]1C(=O)O[C@H](c3ccccc3)[C@H](c3ccccc3)N1[C@@H]2c1ccc(O)cc1,0.596 (inactive),0.676,-2.02,-1.46 (inactive),0.182 (inactive),0.424 (inactive)
NC(=O)NCC#Cc1ccc2c(c1)[C@]1(C(=O)N2)[C@H](C(=O)N2CCCCCCC2)[C@H]2C(=O)O[C@H](c3ccccc3)[C@H](c3ccccc3)N2[C@@H]1c1ccc(O)cc1,0.123 (inactive),0.833,0.285,-0.376 (inactive),0.0378 (inactive),-0.144 (inactive)
CCOC(=O)C[C@H]1[C@H](OC(=O)c2ccc(-c3ccccc3)cc2)[C@@H](NC(=O)c2ccc3ccccc3c2)c2cc(OCCCO)ccc2N1C(=O)c1ccccc1,0.377 (inactive),-0.0506,-0.633,-1.35 (inactive),0.0034 (inactive),0.241 (inactive)
COCCCN1C(=O)[C@@]2(Cc3ccccc31)c1ccccc1C(=O)N(Cc1ccccc1OC)[C@H]2c1ccc(CO)cc1,-0.184 (inactive),0.0806,0.861,-2.34 (inactive),0.177 (inactive),0.217 (inactive)
CC(=O)c1ccc(C(O)C2C=CC3C(=O)NC(=O)C3N2Nc2ccc(Cl)cc2Cl)cc1 (stereo unspecified),0.187 (inactive),0.02,-0.677,-5.84 (inactive),0.173 (inactive),0.588 (inactive)
C=CCC(OC(C)=O)[C@@H]1[C@@H](N(Cc2ccc(-c3cccc(C(F)(F)F)c3)o2)C(=O)Cc2ccc(F)cc2)c2cc(OCCCO)ccc2N1C(=O)c1ccc2ccccc2c1 (stereo partly specified),-0.502 (inactive),-0.669,-0.681,-1.3 (inactive),0.627 (inactive),0.835 (inactive)
COc1ccc(NN2C(C(O)c3cc(C(F)(F)F)cc(C(F)(F)F)c3)C=CC3C(=O)N(C4CCCCC4)C(=O)C32)cc1 (stereo unspecified),0.0376 (inactive),0.752,-0.5,-3.31 (inactive),-1.14 (inactive),-2.01 (inactive)
C=CCN1C(=O)[C@]2(O[C@H](CCO)[C@@H]([Si](C)(C)c3ccc(OC)cc3)[C@@H]2C)c2ccccc21,0.0965 (inactive),0.193,-2.31,-6.69 (inactive),-1.17 (inactive),-1.58 (inactive)
COc1ccc(C#Cc2ccc3c(c2)[C@]2(C(=O)N3)[C@H](C(=O)Nc3nc4ccccc4s3)[C@H]3C(=O)O[C@H](c4ccccc4)[C@H](c4ccccc4)N3[C@@H]2c2ccc(OCCO)cc2)cc1,-0.509 (inactive),0.782,-0.668,1.71 (inactive),0.218 (inactive),-0.0348 (inactive)
O=C1C2C=CC(C(O)c3ccc([N+](=O)[O-])cc3)N(Nc3ccccc3)C2C(=O)N1c1ccccc1 (stereo unspecified),0.392 (inactive),0.467,0.45,-4.48 (inactive),0.226 (inactive),-0.168 (inactive)
